Laboratory results as given in PubChem BioAssay AID441 (NMMLSC, 2006).
The whole screen tested about 24,000 compounds, of which about 70 (0.3%) were called active. The list comes from a sample in which actives are over-represented; it also holds similar structures and randomly drawn compounds. Unmarked numbers belong to inactive results. Cut-off read from the data, not from the text of the source: active = inhibition above about 30%; inconclusive = no clear call, values can overlap the other calls; inactive = below that.

target: N-formyl peptide receptor 2 (Homo sapiens) (UniProt P25090); test: human FPRL1 ligands by binding competition, primary screen, cell-based, FPR counter-screen, flow cytometry (AID 441); conditions: FPRL1-expressing cells, fluorescent ligand binding inhibition, active compounds read high, concentration not given here;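 note: 0% = buffer alone and 100% = receptor blocker peptide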
Sequence (P25090 whole entry, looked up): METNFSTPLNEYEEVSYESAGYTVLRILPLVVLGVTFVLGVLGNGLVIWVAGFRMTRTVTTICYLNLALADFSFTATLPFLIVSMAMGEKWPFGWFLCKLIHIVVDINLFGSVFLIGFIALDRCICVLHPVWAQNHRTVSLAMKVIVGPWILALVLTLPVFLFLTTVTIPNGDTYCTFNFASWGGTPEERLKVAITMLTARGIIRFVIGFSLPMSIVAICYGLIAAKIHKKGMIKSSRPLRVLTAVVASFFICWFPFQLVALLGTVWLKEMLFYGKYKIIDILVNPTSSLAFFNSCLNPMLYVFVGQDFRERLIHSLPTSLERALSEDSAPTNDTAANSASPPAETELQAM

| SMILES | inhibition [%] |
| --- | --- |
| CC1(C)Oc2ccc3ccc(=O)oc3c2/C(=C/NCCO)C1=O | -5.7 |
| CCOc1ccc(C2C(C(=O)NC)=C(C)Nc3nc4ccccc4n32)cc1OC (configuration not stated) | -2.9 |
| Cc1cc(N2C(=O)C(=O)/C(=C(/O)c3ccc(Cl)cc3)C2c2cccc(Br)c2)no1 (configuration not stated) | -2.5 |
| CCOC(=O)C1CCN(C(=O)Cc2c(C(=O)O)[nH]c3ccccc23)CC1 | 0.3 |
| Cc1cc(N2C(=O)C(=O)/C(=C(/O)c3ccccc3)C2c2cccc(Br)c2)no1 (configuration not stated) | -8.1 |
| O=C(O)C1CCCCC1C(=O)Nc1ccc(Cl)cc1 (configuration not stated) | -0.4 |
| CCOc1ccccc1NC(=O)c1cc(S(=O)(=O)N2CCC3(CC2)OCCO3)ccc1F | -14.8 |
| COc1ccccc1N1CCN(c2nc3ccccc3n3nnnc23)CC1 | -3.6 |
| Cc1ncn(C23CC4CC(CC(O)(C4)C2)C3)n1 | 8.2 |
| Cc1ccc2cc3cc(C(=O)N4CCCCCC4)oc3nc2c1 | 3.2 |
| O=C(Nc1cccnc1)c1ccc2c(c1)OCO2 | -0.1 |
| CC(=O)Nc1cc(C(=O)O)ccc1S(=O)(=O)c1ccc(Cl)cc1 | -2.1 |
| COc1cc2ccccc2cc1C(=O)Nc1ccc(S(=O)(=O)Nc2cc(C)on2)cc1 | 1.4 |
| COc1ccc(CC(NC(C)=O)C(=O)NC2CCN(C(=O)Nc3ccc(C#N)cc3)CC2)cc1OC (configuration not stated) | 17.9 |
| O=C(c1ccccc1)c1cccn1CC(=O)N1CCN(c2ccc(F)cc2)CC1 | 14.7 |
| CC(NC(=O)COc1ccccc1)C(=O)NC1=NCCS1 (configuration not stated) | 5.2 |
| CCCN(CCC)CCNC(=O)c1cc2c(C)nc3ccccc3c2o1 | 4.8 |
| CCOC(=O)N1CCC(NC(=O)Cn2cc3c(n2)CCCCC3)CC1 | 0.2 |
| O=C(CCN1C(=O)c2ccncc2C1=O)Nc1ccc2c(c1)OCCO2 | 9.6 |
| Cc1cc(C)c2c(n1)nn1c(N3CCOCC3)cc(C)nc21 | -1.1 |
| CC(C)Nc1nc(N(c2ccccc2)c2ccccc2)nc(-n2ccnc2)n1 | -7.8 |
| CCOC(=O)c1cc2cc(-c3c(C(=O)OCC)oc4cc(O)cc(O)c4c3=O)ccc2o1 | 1.4 |
| COCCCN1C(=O)C(=O)/C(=C(/O)c2ccc3c(c2)CC(C)O3)C1c1cccnc1 (configuration not stated) | 28.3 |
| COc1ccc(C(=O)Nc2nncs2)c(OC)c1 | 0 |
| C/C(N)=C(\C#N)C(=O)NCCc1ccccn1 | -4.6 |
| CC1CN(C(=O)c2ccc3c(c2)OCO3)OC(c2ccccc2)O1 (configuration not stated) | 5.6 |

| SMILES | inhibition [%] |
| --- | --- |
| O=C(COC(=O)C12CC3CC(CC(C3)C1)C2)NCc1ccco1 | 0.4 |
| COc1ccc(-c2ccc(Nc3ccc(S(=O)(=O)N4CCCC4)cc3)nn2)cc1OC | 2.7 |
| Cc1nnc(SCC(=O)N(C(C)C)C(C)C)nc1C | -5.7 |
| COCCCNC(=O)c1ccc2c(c1)ncn2-c1ccccc1OC | 0.4 |
| Cc1ccccc1-n1nnc2c(=O)oc3ccccc3c21 | -2.1 |
| CCOc1ccccc1C1CC(c2ccccc2)Nc2nc(N)nn21 (configuration not stated) | 0.2 |
| CN1C(=O)c2ccccc2C(C(=O)NCCCN2CCCC2)C1c1c[nH]c2ccccc12 (configuration not stated) | -4.5 |
| CCOC(=O)c1[nH]c2c(c1C)C(=O)CC(c1ccc(N(C)C)cc1)C2 (configuration not stated) | -0.6 |
| O=C(CCSCCc1ccccn1)Nc1nccs1 | 0.5 |
| O=C(Nc1ccccc1)N(Cc1cccnc1)Cc1ccco1 | 3.6 |
| COc1ccccc1C(=O)NCCn1cc(SCC(=O)NCc2ccco2)c2ccccc21 | 2.6 |
| CC(=O)c1c(C)c[nH]c1C | 6 |
| Clc1ccc(Cn2ncc3c(NCc4cccnc4)ncnc32)cc1 | -5.1 |
| NC(=O)CCCC1=NS(=O)(=O)c2ccccc2N1 | -3.9 |
| COc1ccc(S(=O)(=O)NC2(C(F)(F)F)N=C3SCCN3C2=O)cc1 (configuration not stated) | 0.8 |
| COc1ccc(NC(=O)CCNC(=O)Cn2ccc3ccccc3c2=O)c(OC)c1 | -0.5 |
| COc1ccc(CCNC(=O)c2ccc3c(c2)NC(=O)C(N2CCOCC2)S3)cc1OC (configuration not stated) | 0.3 |
| O=C(NCc1cccs1)c1ccc2c(c1)ncn2C1CCCC1 | 2.8 |
| Cc1ccc(S(=O)(=O)n2nc(OC(=O)C(C)(C)C)cc2N)cc1 | -2.2 |
| Cc1cc(NC(=O)c2cc(-c3cccs3)on2)nn1Cc1ccc(Cl)cc1 | 2 |
| Cc1nc2ccc(S(=O)(=O)NCC(=O)O)cc2s1 | 6.9 |
| COc1ccc(CCNC(=O)c2cc(-c3ccc4c(c3)OCO4)on2)cc1OC | -0.8 |
| Cc1c(C(=O)Nc2ccccc2Cl)oc2ccc(S(=O)(=O)N3CCC4(CC3)OCCO4)cc12 | -12.5 |
| O=C(CC1Oc2ccccc2NC1=O)NCCCN1CCN(Cc2ccccc2)CC1 (configuration not stated) | -1.8 |
| CC(=O)Nc1ccc(-c2cn3cccnc3n2)cc1 | 2.3 |
| CC1Cc2nc(SCC(=O)Nc3ccccc3F)n(C)c(=O)c2S1 (configuration not stated) | -4.6 |
